Results: ChEMBL document CHEMBL1961873, “Compounds: GSK PKIS; Assays: Nanosyn kinase panel” (2012)

Key:
[1] = target: Serine/threonine-protein kinase MARK2 (Homo sapiens) (UniProt Q7KZI7); conditions: at 1 µM
[2] = target: PAS domain-containing serine/threonine-protein kinase (Homo sapiens) (UniProt Q96RG2); conditions: at 0.1 µM
[3] = target: PAS domain-containing serine/threonine-protein kinase (Homo sapiens) (UniProt Q96RG2); conditions: at 1 µM
[4] = target: Phosphorylase b kinase gamma catalytic chain, skeletal muscle/heart isoform (Homo sapiens) (UniProt Q16816); conditions: at 0.1 µM
[5] = target: Phosphorylase b kinase gamma catalytic chain, skeletal muscle/heart isoform (Homo sapiens) (UniProt Q16816); conditions: at 1 µM
[6] = target: T1, Phosphorylase b kinase gamma catalytic chain, liver/testis isoform (Homo sapiens) (UniProt P15735); conditions: at 0.1 µM
T1 sequence (whole entry): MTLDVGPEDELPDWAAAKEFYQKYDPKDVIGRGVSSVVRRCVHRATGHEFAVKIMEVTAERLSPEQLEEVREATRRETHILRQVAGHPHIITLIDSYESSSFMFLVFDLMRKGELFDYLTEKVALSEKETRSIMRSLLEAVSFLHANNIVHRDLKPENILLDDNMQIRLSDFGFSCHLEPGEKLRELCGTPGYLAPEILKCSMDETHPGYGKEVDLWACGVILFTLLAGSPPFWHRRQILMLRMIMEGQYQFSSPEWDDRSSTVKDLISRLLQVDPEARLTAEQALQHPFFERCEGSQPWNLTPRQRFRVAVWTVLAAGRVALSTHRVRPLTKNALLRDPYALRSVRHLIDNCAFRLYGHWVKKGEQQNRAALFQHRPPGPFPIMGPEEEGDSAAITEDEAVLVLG

[7] = target: T1, Phosphorylase b kinase gamma catalytic chain, liver/testis isoform (Homo sapiens); conditions: at 1 µM
[8] = target: Serine/threonine-protein kinase pim-1 (Homo sapiens) (UniProt P11309); conditions: at 0.1 µM
[9] = target: Serine/threonine-protein kinase pim-1 (Homo sapiens) (UniProt P11309); conditions: at 1 µM
[10] = target: Serine/threonine-protein kinase pim-2 (Homo sapiens) (UniProt Q9P1W9); conditions: at 0.1 µM
[11] = target: Serine/threonine-protein kinase pim-2 (Homo sapiens) (UniProt Q9P1W9); conditions: at 1 µM
[12] = target: Serine/threonine-protein kinase pim-3 (Homo sapiens) (UniProt Q86V86); conditions: at 0.1 µM
[13] = target: Serine/threonine-protein kinase pim-3 (Homo sapiens) (UniProt Q86V86); conditions: at 1 µM
[14] = target: T2, MAP kinase-activated protein kinase 5 (Homo sapiens) (UniProt Q8IW41); conditions: at 0.1 µM
T2 sequence (whole entry): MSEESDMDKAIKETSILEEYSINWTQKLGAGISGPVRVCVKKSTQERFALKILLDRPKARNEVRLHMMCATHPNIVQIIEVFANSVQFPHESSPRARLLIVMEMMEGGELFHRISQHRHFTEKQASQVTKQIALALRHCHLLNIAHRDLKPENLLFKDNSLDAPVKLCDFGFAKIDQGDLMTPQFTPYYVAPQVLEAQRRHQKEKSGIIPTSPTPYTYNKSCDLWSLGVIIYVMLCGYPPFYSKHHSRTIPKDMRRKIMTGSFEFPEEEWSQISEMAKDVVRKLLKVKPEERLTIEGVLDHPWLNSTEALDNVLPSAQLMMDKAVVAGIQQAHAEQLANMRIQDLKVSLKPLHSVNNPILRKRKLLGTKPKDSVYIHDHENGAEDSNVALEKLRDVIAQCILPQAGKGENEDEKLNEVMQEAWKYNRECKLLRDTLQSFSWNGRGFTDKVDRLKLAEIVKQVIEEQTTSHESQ

[15] = target: T2, MAP kinase-activated protein kinase 5 (Homo sapiens); conditions: at 1 µM
[16] = target: Serine/threonine-protein kinase SIK1 (Homo sapiens) (UniProt P57059); conditions: at 0.1 µM
[17] = target: Serine/threonine-protein kinase SIK1 (Homo sapiens) (UniProt P57059); conditions: at 1 µM
[18] = target: Serine/threonine-protein kinase SIK2 (Homo sapiens) (UniProt Q9H0K1); conditions: at 0.1 µM
[19] = target: Serine/threonine-protein kinase SIK2 (Homo sapiens) (UniProt Q9H0K1); conditions: at 1 µM
[20] = target: T3, Serine/threonine-protein kinase TBK1 (Homo sapiens) (UniProt Q9UHD2); conditions: at 0.1 µM;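 also: values are the mean TBK1 inhibition, taken from the GSK PKIS screening data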
T3 sequence (whole entry): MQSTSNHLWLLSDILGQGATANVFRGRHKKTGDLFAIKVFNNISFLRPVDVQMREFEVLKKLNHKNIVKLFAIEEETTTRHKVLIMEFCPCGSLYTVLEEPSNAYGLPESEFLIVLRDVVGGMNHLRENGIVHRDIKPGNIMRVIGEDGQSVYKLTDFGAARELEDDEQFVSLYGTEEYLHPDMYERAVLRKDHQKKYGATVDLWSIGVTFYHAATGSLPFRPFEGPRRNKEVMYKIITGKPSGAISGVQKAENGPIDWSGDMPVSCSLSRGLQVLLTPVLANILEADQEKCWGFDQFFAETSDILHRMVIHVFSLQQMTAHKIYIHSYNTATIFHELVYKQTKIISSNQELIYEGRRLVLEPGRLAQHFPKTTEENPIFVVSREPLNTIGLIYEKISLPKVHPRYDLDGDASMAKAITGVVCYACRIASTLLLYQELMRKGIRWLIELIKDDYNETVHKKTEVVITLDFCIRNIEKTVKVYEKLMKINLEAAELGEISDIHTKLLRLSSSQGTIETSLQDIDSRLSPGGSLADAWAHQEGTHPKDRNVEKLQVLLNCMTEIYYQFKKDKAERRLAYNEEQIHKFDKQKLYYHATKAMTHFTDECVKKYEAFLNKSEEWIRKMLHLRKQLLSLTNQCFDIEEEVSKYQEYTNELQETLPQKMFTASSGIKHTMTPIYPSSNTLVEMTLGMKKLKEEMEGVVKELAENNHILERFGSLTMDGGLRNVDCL

Chain of Serine/threonine-protein kinase SIK1 (Homo sapiens) (P57059 whole entry): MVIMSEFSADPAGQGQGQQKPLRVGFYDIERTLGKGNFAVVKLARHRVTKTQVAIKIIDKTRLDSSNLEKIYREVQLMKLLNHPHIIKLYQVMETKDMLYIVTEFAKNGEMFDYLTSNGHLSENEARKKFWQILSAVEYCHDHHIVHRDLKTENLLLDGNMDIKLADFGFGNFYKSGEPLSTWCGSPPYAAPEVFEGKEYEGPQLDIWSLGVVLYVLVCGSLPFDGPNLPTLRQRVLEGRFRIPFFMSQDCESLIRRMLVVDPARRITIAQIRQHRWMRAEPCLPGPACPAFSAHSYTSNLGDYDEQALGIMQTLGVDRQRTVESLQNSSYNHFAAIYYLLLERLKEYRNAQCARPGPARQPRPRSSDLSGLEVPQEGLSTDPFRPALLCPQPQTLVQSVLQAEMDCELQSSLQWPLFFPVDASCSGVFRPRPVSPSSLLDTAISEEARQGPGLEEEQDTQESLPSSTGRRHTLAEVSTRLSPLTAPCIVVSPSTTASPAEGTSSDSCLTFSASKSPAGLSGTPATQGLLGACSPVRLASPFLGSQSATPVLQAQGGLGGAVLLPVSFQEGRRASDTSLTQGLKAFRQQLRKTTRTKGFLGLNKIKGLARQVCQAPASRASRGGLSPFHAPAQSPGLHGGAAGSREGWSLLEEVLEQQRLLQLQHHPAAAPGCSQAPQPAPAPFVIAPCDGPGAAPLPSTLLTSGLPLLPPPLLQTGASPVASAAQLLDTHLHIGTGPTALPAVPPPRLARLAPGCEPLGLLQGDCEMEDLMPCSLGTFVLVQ
Chain of Serine/threonine-protein kinase pim-1 (Homo sapiens) (P11309 whole entry, looked up): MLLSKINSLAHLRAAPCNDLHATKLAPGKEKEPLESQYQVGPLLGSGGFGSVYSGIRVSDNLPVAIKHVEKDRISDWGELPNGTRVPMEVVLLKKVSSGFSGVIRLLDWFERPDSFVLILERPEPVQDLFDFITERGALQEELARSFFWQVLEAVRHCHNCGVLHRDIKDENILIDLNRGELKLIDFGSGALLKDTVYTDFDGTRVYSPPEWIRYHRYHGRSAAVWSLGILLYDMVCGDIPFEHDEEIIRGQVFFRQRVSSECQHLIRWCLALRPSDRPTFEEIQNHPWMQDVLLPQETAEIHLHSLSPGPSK
Chain of Serine/threonine-protein kinase MARK2 (Homo sapiens) (Q7KZI7 whole entry, the tested form may be a part): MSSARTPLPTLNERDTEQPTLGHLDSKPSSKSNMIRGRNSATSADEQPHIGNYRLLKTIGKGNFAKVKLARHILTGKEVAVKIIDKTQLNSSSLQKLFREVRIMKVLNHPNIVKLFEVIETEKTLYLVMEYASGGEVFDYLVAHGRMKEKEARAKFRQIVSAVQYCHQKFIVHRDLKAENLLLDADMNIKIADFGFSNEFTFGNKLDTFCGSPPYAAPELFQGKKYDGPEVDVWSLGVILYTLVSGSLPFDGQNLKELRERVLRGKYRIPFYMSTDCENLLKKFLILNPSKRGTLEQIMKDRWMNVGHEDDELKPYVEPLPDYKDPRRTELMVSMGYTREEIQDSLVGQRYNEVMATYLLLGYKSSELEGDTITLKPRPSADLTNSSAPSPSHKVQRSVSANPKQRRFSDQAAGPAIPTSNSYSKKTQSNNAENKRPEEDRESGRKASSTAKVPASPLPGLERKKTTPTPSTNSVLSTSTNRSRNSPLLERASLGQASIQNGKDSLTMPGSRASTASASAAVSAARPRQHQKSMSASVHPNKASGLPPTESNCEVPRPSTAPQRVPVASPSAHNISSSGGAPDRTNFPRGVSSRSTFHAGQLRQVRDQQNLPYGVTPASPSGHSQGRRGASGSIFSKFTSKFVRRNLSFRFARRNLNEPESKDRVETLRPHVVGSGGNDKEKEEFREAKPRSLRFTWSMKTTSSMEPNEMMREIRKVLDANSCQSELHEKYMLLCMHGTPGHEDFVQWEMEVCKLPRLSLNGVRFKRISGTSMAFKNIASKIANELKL
Chain of Serine/threonine-protein kinase SIK2 (Homo sapiens) (Q9H0K1 whole entry, looked up): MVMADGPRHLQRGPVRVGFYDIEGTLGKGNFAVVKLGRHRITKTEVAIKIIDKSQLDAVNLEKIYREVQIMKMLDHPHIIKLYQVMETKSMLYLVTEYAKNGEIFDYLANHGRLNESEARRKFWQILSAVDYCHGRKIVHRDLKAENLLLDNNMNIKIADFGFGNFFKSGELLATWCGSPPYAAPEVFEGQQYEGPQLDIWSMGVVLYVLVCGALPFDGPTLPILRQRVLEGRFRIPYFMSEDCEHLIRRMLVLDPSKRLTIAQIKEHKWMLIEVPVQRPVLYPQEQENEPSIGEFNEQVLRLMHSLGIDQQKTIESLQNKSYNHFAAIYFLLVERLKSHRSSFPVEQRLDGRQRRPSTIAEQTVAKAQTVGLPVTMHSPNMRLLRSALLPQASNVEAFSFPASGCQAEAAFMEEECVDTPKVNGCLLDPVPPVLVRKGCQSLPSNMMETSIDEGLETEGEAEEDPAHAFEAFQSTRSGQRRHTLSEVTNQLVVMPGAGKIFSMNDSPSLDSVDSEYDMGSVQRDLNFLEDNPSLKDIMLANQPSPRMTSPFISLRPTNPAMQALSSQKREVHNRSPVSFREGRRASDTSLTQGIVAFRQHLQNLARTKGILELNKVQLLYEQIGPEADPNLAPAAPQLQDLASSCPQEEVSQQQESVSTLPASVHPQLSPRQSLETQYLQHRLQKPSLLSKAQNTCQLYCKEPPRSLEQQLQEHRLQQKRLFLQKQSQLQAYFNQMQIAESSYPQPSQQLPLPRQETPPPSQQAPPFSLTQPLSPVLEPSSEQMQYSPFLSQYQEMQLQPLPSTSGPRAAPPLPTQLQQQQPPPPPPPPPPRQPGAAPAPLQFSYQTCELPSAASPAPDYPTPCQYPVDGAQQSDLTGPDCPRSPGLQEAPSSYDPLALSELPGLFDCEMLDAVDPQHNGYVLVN
Chain of Phosphorylase b kinase gamma catalytic chain, skeletal muscle/heart isoform (Homo sapiens) (Q16816 whole entry, looked up, canonical isoform): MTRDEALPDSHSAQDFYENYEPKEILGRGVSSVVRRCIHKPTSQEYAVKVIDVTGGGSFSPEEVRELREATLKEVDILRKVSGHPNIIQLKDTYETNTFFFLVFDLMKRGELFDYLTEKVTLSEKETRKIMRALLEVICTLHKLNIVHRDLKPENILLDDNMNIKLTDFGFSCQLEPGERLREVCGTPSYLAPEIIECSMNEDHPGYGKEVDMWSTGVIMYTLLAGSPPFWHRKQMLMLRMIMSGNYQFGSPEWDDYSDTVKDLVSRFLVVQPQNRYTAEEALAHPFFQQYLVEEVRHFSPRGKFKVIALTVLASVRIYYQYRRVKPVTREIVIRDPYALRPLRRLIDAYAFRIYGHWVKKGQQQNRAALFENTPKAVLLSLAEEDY
Chain of Serine/threonine-protein kinase pim-2 (Homo sapiens) (Q9P1W9 whole entry, looked up): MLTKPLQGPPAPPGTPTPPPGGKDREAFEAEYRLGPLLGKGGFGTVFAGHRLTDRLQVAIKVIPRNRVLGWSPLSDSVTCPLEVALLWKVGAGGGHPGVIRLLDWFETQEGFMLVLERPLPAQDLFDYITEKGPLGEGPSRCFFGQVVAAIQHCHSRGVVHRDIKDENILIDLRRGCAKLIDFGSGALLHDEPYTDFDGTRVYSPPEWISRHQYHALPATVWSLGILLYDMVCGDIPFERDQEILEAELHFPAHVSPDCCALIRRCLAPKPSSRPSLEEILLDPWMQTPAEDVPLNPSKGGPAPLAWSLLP

Row | Compound | inhibition [1] [%] | inhibition [2] [%] | inhibition [3] [%] | inhibition [4] [%] | inhibition [5] [%] | inhibition [6] [%] | inhibition [7] [%] | inhibition [8] [%] | inhibition [9] [%] | inhibition [10] [%] | inhibition [11] [%] | inhibition [12] [%] | inhibition [13] [%] | inhibition [14] [%] | inhibition [15] [%] | inhibition [16] [%] | inhibition [17] [%] | inhibition [18] [%] | inhibition [19] [%] | inhibition [20] [%]
1 | COc1ccc2cc(-c3c(-c4ccncc4)nc(-c4ccc(S(C)(=O)=O)cc4C)n3C)ccc2c1 | 1.75 | -0.05 | 2.36 | 5.34 | 5.99 | 5.31 | 5.26 | 2.41 | 2.08 | 0.92 | 4.18 | 4.87 | 3.73 | 1.38 | 2.64 | 5.28 | 9.27 | 3.7 | 10.8 | 2.5
2 | O=C1Nc2ccccc2/C1=C/Nc1ccc(-n2cncn2)cc1 | 10.2 | 0.03 | 1.73 | 9.39 | 33.6 | 5.95 | 18.7 | 0.85 | 0.68 | 0.56 | 2.25 | 1.36 | 4.7 | 1.63 | 4.02 | 5.8 | 9.8 | 3.09 | 11.6 | 6.41
3 | NCc1ccc(-n2c(-c3nonc3N)nc3cnccc32)cc1 | 23.4 | 0 | 2.53 | 7.71 | 16 | 6.79 | 4.79 | 34.4 | 82.8 | 8.18 | 45.2 | 16.4 | 68.5 | 1.5 | 1.55 | 5.74 | 11.6 | 5.87 | 15.8 | 4.35
4 | CNC(=O)c1cncc(/C=C/c2c(C)cccc2C)c1 | 0.9 | 1.4 | 0.92 | 0.1 | -0.59 | 2.11 | 0.8 | 0.92 | 1.36 | -4.04 | -3.47 | 1.2 | 2.65 | -0.02 | -0.41 | 26.2 | 76 | 7.18 | 27.6 | 0.21
5 | CCc1cccc(CC)c1/C=C/c1cncc(C(=O)NC)c1 | 1.59 | 0.55 | -0.71 | 0.98 | 3.16 | 3.56 | 0.53 | 1.04 | 1.26 | -0.07 | -0.07 | -0.9 | -2.15 | 0.86 | -0.1 | 0.91 | 6.26 | 1.69 | -1.33 | 0.14
6 | CN(C)CCCNc1nccc(-c2c(-c3ccc(F)cc3)nn3cc(C(F)(F)F)ccc23)n1 | 2.71 | 0.83 | -0.37 | -0.27 | 2.68 | 2.52 | 0.17 | 0.62 | 1.32 | -3.76 | -3.32 | -0.45 | -0.57 | 0.44 | -0.97 | 3.07 | 7.21 | -1 | 6.81 | 0.75
7 | Fc1ccc(-c2ncn(CCCN3CCOCC3)c2-c2ccncc2)cc1 | 2.44 | 0.57 | 0.36 | 1.86 | 2.09 | -0.42 | -2.63 | -0.06 | -0.27 | 0.24 | 0.84 | -1.36 | -2.93 | -0.65 | -1.42 | -2.01 | 3.56 | -2.31 | 2.48 | 1.21
